Compound activity: PubChem BioAssay, National Center for Advancing Translational Sciences (NCATS)
RORg inh = qHTS for inhibitors of ROR gamma transcriptional activity; Drosophila S2 Gal4-RORgamma UAS-luciferase reporter, 20 h; Potency, µM (titrated, usually from 53.6 µM), without a hit: top-dose activity change, negative = inhibition, actives largely listed as inhibitors; 310,000 tested, 5.4% active; note: % is set by controls: 0 for no effect and ±100 for the full control effect; nearly all actives have a fitted effect of over 60% in size
Target sequence (P51450 whole entry, looked up, the tested form may be a part): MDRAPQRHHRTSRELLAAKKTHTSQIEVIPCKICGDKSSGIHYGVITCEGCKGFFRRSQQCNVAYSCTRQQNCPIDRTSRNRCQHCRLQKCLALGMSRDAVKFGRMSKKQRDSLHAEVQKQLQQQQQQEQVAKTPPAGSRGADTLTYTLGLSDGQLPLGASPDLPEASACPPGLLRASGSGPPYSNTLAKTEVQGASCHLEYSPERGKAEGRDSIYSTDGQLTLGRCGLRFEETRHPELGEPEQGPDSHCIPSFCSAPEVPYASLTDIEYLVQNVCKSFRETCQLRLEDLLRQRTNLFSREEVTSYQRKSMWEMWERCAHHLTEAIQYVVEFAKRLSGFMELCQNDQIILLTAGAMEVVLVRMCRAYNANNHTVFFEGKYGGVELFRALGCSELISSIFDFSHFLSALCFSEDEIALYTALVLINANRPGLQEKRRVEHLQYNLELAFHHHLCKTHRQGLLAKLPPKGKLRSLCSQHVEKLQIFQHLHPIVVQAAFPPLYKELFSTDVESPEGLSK
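Luciferase reporter read in Schneider cells carrying Gal4-RORγ (mouse) and UAS-Photinus luciferase; cells given compound 1 h before 700 uM copper sulfate induction, then incubated 20 h at ambient temperature.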
SW480 rereplic = A quantitative high throughput screen for small molecules that induce DNA re-replication in SW480 colon adenocarcinoma cells; SW480 DNA re-replication, Hoechst DNA content imaging, 48 h; Potency, µM (titrated, usually from 46.1 µM), inactives show at the top dose re-replication activation, hits mostly activators; 340,000 tested, 1.8% active; note: % of control where 0% means no effect; nearly all actives have a fitted effect of over 55% in size
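Compounds, transferred as 23 nL by pin tool, were incubated with cells for 48 hr; DNA content per nucleus was then quantified by Hoechst staining and fluorescence plate imaging.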
KB-3-1 cytotox = qHTS assay for MDR1-selective chemotherapeutics: Primary screen using the parental adenocarcinoma cell KB-3-1; 400,000 tested, 1.4% active; KB-3-1 viability, CellTiter-Glo ATP luminescence, 72 h; Potency, µM (doses to about 46.1 µM), actives largely listed as cytotoxic; note: % is set by controls: 0 for no effect and ±100 for the full control effect; nearly all actives have a fitted effect of over 60% in size
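Cytotoxicity measured as CellTiter-Glo luminescence after 72 h at 37 C. Compound titrations were pinned onto drug-naive KB-3-1 parental adenocarcinoma cells grown in DMEM with 10% FBS, and normalized data fitted to concentration-response curves.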
KB-V1 cytotox = qHTS assay for MDR1-selective chemotherapeutics: Primary screen using the drug-selected MDR subline cells KB-V1; KB-V1 MDR cells viability, CellTiter-Glo, 72 h; Potency, µM (series often up to 46.1 µM), most hits filed as cytotoxic; 400,000 tested, 3.4% active; note: % is set by controls: 0 for no effect and ±100 for the full control effect; nearly all actives have a fitted effect of over 60% in size
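Luminescent ATP read-out (CellTiter-Glo, 10 min) measures survival of drug-selected KB-V1 MDR cells after 72 h, 37 degrees C compound exposure. Medium: phenol-red-free DMEM, 10% FBS. Values from fitted concentration-response curves.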
MCF10A rereplic = A quantitative high throughput screen for small molecules that induce DNA re-replication in MCF 10a normal breast cells. MCF 10A DNA re-replication, Hoechst nuclear intensity, 48 h. Potency, µM (series often up to 46.1 µM), for the others: at the top dose activity, positive = re-replication, actives largely listed as activators. 350,000 tested, 2.9% active; note: % of control where 0% means no effect; nearly all actives have a fitted effect of over 50% in size
VP16 counter = VP16 counterscreen qHTS for inhibitors of ROR gamma transcriptional activity; Drosophila S2 Gal4-VP16 UAS-luciferase, luminescence, 20 h; Potency, µM (doses to about 53.6 µM), for the others: at the top dose activity, negative = inhibition, most hits filed as inhibitors; 310,000 tested, 3.5% active; AID 2546, 2010;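 note: Gal4-VP16 expression switched on by copper sulfate through the metallothionein promoter; % is set by controls: 0 for no effect and ±100 for the full control effect; nearly all actives have a fitted effect of over 50% in size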
* marks the source's active call; other numbers are inactive results; [ ] = another dose, or the depositor's remark. The list is not random: actives were taken first. Their share in the collection is about 10%. Calls come from the whole dose curve; as a rule, active = well fitted curve in the direction sought with a large enough effect; inconclusive = small, poorly fitted or top-dose-only effect, or another doubt; inactive = no such curve, though single readings can be large; an effect the other way counts as inactive or inconclusive. Potency is the fitted concentration of half-maximal effect.

CCN1CCCc2cc(CN(CCN3CCOCC3)C(=S)Nc3cccc(OC)c3)ccc21 was read as RORg inh 7.1µM*, SW480 rereplic 23%, KB-3-1 cytotox inactive, KB-V1 cytotox inactive, MCF10A rereplic 12% and VP16 counter -3%[10 µM].
Screening CCOC(=O)c1ccccc1N/C=C/C(=O)c1ccccc1 returned SW480 rereplic 2%, KB-3-1 cytotox inactive, KB-V1 cytotox inconclusive and MCF10A rereplic -1%.
CCOC(=O)c1sc2ccccc2c1S(=O)(=O)N1CCN(c2cc(C)ccc2C)CC1 was read as KB-3-1 cytotox inactive and KB-V1 cytotox inactive.
COC(=O)c1c(N)sc(Cc2ccccc2)c1C was read as RORg inh -36%, SW480 rereplic -21%, KB-3-1 cytotox inactive, KB-V1 cytotox inactive, MCF10A rereplic 13% and VP16 counter -6%.
For Clc1ccccc1Nc1nc2ccccc2o1 the results were SW480 rereplic 4%, KB-3-1 cytotox inactive, KB-V1 cytotox inactive and MCF10A rereplic -3%.
For CC(=O)c1c(C)[nH]c(C(=O)NNC(=O)COc2ccc(Cl)cc2C)c1C the results were SW480 rereplic -20%, KB-3-1 cytotox inactive, KB-V1 cytotox inactive and MCF10A rereplic 7.1µM*.
`CCCCc1c(C)nc(Nc2ccc(OC)cc2)[nH]c1=O` gave RORg inh 18%, SW480 rereplic inconclusive, KB-3-1 cytotox inactive, KB-V1 cytotox 23µM*, MCF10A rereplic -1% and VP16 counter -4%.
`COC(=O)c1ccccc1C(=O)c1c(C)cc(C)cc1C` gave KB-V1 cytotox inactive.
CN(Cc1cccs1)C(=O)C1CCN(S(=O)(=O)c2ccccc2)CC1 was read as SW480 rereplic 1%, KB-3-1 cytotox inactive, KB-V1 cytotox inactive and MCF10A rereplic 2%.
For COc1ccc(N(CC(=O)Nc2ccccc2Cl)S(=O)(=O)c2ccc(C)cc2)cc1OC the results were RORg inh -6%, SW480 rereplic 3.3µM*, KB-3-1 cytotox inactive, KB-V1 cytotox inactive, MCF10A rereplic inconclusive and VP16 counter 17%.
For O=C(N/N=C/c1c[nH]c2ccccc12)c1cccc(Cl)c1 the results were RORg inh inconclusive, SW480 rereplic -22%, KB-3-1 cytotox inactive, KB-V1 cytotox inconclusive, MCF10A rereplic 13% and VP16 counter inconclusive.
COc1cc(C=O)c([N+](=O)[O-])cc1OC was read as RORg inh -42% and VP16 counter 21%.
`O=C(Nc1nc2ccccc2s1)c1ccc(N2CCCCC2)c([N+](=O)[O-])c1` gave RORg inh 10µM*, SW480 rereplic 3%, KB-3-1 cytotox inactive, KB-V1 cytotox inactive, MCF10A rereplic 6% and VP16 counter inconclusive.
`Cc1oc2ncn(CC(C)C)c(=O)c2c1C(=O)NCc1cccc(Cl)c1` gave KB-3-1 cytotox inactive and KB-V1 cytotox inactive.
Screening NC(=S)NC1CC2CC1C1C=CCC21 (stereo not given) returned RORg inh 28µM*, SW480 rereplic -3%, KB-3-1 cytotox inconclusive, KB-V1 cytotox inactive, MCF10A rereplic -1% and VP16 counter -2%.
`O=C1/C(=C/c2ccccc2F)SC(=S)N1CCC(=O)N1CCCCC1CCO` (stereo not given) gave RORg inh -21%, SW480 rereplic inconclusive, KB-3-1 cytotox inconclusive, KB-V1 cytotox inactive, MCF10A rereplic 23µM* and VP16 counter -3%.
O=C1c2sc3nc4n(c(=O)c3c2CCC1Br)CCCCC4 (stereo not given) was read as RORg inh 10µM*, SW480 rereplic inconclusive, KB-3-1 cytotox inactive, KB-V1 cytotox inactive, MCF10A rereplic 2% and VP16 counter 20µM*.
`COC(=O)[C@H](c1ccccc1Cl)N1CCc2sccc2C1` gave RORg inh -17%, SW480 rereplic inconclusive, KB-3-1 cytotox inactive, KB-V1 cytotox inactive, MCF10A rereplic 10% and VP16 counter 0%.
Screening Cc1[nH]nc(-c2ccc(OCc3cnn(-c4ccccc4)c3)cc2O)c1Oc1ccccc1F returned RORg inh 6.3µM*, SW480 rereplic 15%, KB-3-1 cytotox inconclusive, KB-V1 cytotox inconclusive, MCF10A rereplic 2% and VP16 counter 10µM*.
`COc1cccc2c1C(=O)c1c(O)c3c(c(O)c1C2=O)C[C@@](O)(C(=O)CO)C[C@@H]3O[C@H]1C[C@H](N)[C@@H](O)[C@H](C)O1` gave SW480 rereplic -134%, KB-3-1 cytotox inconclusive and MCF10A rereplic -26%.
For CCOc1ccc(Br)cc1/C=N/NC(=O)c1ccncc1 the results were RORg inh inconclusive, SW480 rereplic 4%, KB-3-1 cytotox inactive, KB-V1 cytotox inactive, MCF10A rereplic inconclusive and VP16 counter 5%[0.365 µM].
Cc1ccc2ncccc2c1NS(=O)(=O)c1ccccc1 was read as RORg inh inconclusive, SW480 rereplic -5%, KB-3-1 cytotox inactive, KB-V1 cytotox inactive, MCF10A rereplic 2% and VP16 counter -3%.
`CCOc1ccc(C(=O)Nc2ccc(-c3nn[nH]n3)cc2)cc1[N+](=O)[O-]` gave KB-3-1 cytotox inactive and KB-V1 cytotox inconclusive.
`CC(C)n1cnc2c(Nc3cccc(Cl)c3)nc(NCCCO)nc21` gave RORg inh 20%, SW480 rereplic inconclusive, KB-3-1 cytotox inactive, KB-V1 cytotox inactive, MCF10A rereplic 19% and VP16 counter -2%.
Cc1cc2c(c(=O)o1)C(c1cccs1)C(C#N)=C(N)O2 (stereo not given) was read as RORg inh 14µM*, SW480 rereplic 3%, KB-3-1 cytotox inactive, KB-V1 cytotox inactive, MCF10A rereplic 2% and VP16 counter inconclusive.
`O=C1CC(SCc2nc3ccccc3[nH]2)C(=O)N1c1ccc(F)c(Cl)c1` (stereo not given) gave RORg inh inconclusive, SW480 rereplic -16%, KB-3-1 cytotox inactive, KB-V1 cytotox inactive, MCF10A rereplic 0% and VP16 counter -25%.
`Cc1nc(-c2ccncc2)sc1C(=O)Nc1ccc(Cl)cc1` gave RORg inh -1%, SW480 rereplic -116%, KB-3-1 cytotox inactive, KB-V1 cytotox inactive, MCF10A rereplic 1% and VP16 counter 2%.
Cc1ccc2cccc(NC(=S)NC(=O)c3ccn(C)n3)c2n1 was read as RORg inh 5µM*, SW480 rereplic inconclusive, KB-3-1 cytotox inactive, KB-V1 cytotox inactive, MCF10A rereplic 8% and VP16 counter 5.6µM*.
